What was measured:
Assay in all cases: PBM binding z-score (relative to random genomic background probes); higher = stronger binding; sequences stand for … in GC…GCGATTGACAGCGTAGAATGAAGG
[1] = test system: FXR:RXRa (NR concentration 270 nM, RXRa partner concentration 90 nM)
How it was run: (§1)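 Regression normalization was applied to scanned fluorescence from custom Agilent 4×180K protein-binding microarrays. Before scanning, arrays were incubated 1 h with ligand-free nuclear receptor dimers, and binding was detected with antibodies against each partner (one per run). Binding z-scores use the random background probes as reference.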

[2] = test system: LXRa:RXRa (NR concentration 270 nM, RXRa partner concentration 90 nM)
How it was run: as §1

[3] = test system: LXRa homodimer (NR concentration 270 nM)
How it was run: as §1

[4] = test system: LXRb:RXRa (NR concentration 270 nM, RXRa partner concentration 90 nM)
How it was run: as §1

[5] = test system: LXRb homodimer (NR concentration 270 nM)
How it was run: as §1

[6] = test system: PPARa:RXRa (NR concentration 270 nM, RXRa partner concentration 90 nM)
How it was run: as §1

[7] = test system: PPARg:RXRa (NR concentration 180 nM, RXRa partner concentration 90 nM)
How it was run: as §1

[8] = test system: PPARg:RXRa 270nM:90nM, anti-RXR (NR concentration 270 nM, RXRa partner concentration 90 nM)
How it was run: as §1

[9] = test system: PPARg:RXRa 30nM:10nM, anti-RXR (NR concentration 30 nM, RXRa partner concentration 10 nM)
How it was run: as §1

[10] = test system: PPARg:RXRa 90nM:30nM, anti-RXR (NR concentration 90 nM, RXRa partner concentration 30 nM)
How it was run: as §1

Sequence: TCATATAGGTAAAAGGTGAAAGGCGGTGTGGTAA
- PBM binding z-score [1]: 1.86
- PBM binding z-score [2]: 1.88
- PBM binding z-score [3]: 0.349
- PBM binding z-score [4]: 1.9
- PBM binding z-score [5]: 0.306
- PBM binding z-score [6]: 5.25
- PBM binding z-score [7]: 9.05
- PBM binding z-score [8]: 8.31
- PBM binding z-score [9]: 8.92
- PBM binding z-score [10]: 9.94

Sequence: TGTCAAGGTTCAAAGGTAACGTAAGTATCCACAC
- PBM binding z-score [1]: 6.06
- PBM binding z-score [2]: 5.12
- PBM binding z-score [3]: 1.39
- PBM binding z-score [4]: 3.74
- PBM binding z-score [5]: 0.581
- PBM binding z-score [6]: 5
- PBM binding z-score [7]: 6.29
- PBM binding z-score [8]: 6.26
- PBM binding z-score [9]: 3.14
- PBM binding z-score [10]: 5.92

Sequence: TCTGCTAGGTCAACGATGGTCAGCTTATCTGCTA
- PBM binding z-score [1]: 3.6
- PBM binding z-score [2]: 2.98
- PBM binding z-score [3]: -0.083
- PBM binding z-score [4]: 1.77
- PBM binding z-score [5]: -0.302
- PBM binding z-score [6]: 3.38
- PBM binding z-score [7]: 2.43
- PBM binding z-score [8]: 3.06
- PBM binding z-score [9]: 2.06
- PBM binding z-score [10]: 2.59

Sequence: CAAGCTAGGTCAAGGTCAAAGTCGGTTTGTGCCA
- PBM binding z-score [1]: 6.4
- PBM binding z-score [2]: 5.71
- PBM binding z-score [3]: 4.42
- PBM binding z-score [4]: 4.74
- PBM binding z-score [5]: 1.37
- PBM binding z-score [6]: 5.36
- PBM binding z-score [7]: 5.58
- PBM binding z-score [8]: 5.39
- PBM binding z-score [9]: 2.37
- PBM binding z-score [10]: 4.73

Sequence: TCTGCTAGGTCAATTGGTCAGCTAACGAGCTGCC
- PBM binding z-score [1]: 2.99
- PBM binding z-score [2]: 2.31
- PBM binding z-score [3]: -0.37
- PBM binding z-score [4]: 1.44
- PBM binding z-score [5]: 0.648
- PBM binding z-score [6]: 3.04
- PBM binding z-score [7]: 1.76
- PBM binding z-score [8]: 2.76
- PBM binding z-score [9]: 1.64
- PBM binding z-score [10]: 2.31

Sequence: TCATATAGGTAAACAGGTGATAGTCCGTAAGTTA
- PBM binding z-score [1]: 0.91
- PBM binding z-score [2]: 0.907
- PBM binding z-score [3]: 0.318
- PBM binding z-score [4]: 0.806
- PBM binding z-score [5]: -0.237
- PBM binding z-score [6]: 1.73
- PBM binding z-score [7]: 2.35
- PBM binding z-score [8]: 3.2
- PBM binding z-score [9]: 4.04
- PBM binding z-score [10]: 3.64

Sequence: CCTTACGGGTTACGAGGTTATAGCACGACGAGCG
- PBM binding z-score [1]: 1.8
- PBM binding z-score [2]: 2.11
- PBM binding z-score [3]: 0.0451
- PBM binding z-score [4]: 1.8
- PBM binding z-score [5]: -0.317
- PBM binding z-score [6]: 3.36
- PBM binding z-score [7]: 2.89
- PBM binding z-score [8]: 3.03
- PBM binding z-score [9]: 0.671
- PBM binding z-score [10]: 1.8

Sequence: CTCGACAGGTCGGTTGAGGTGAGTATACGGATAA
- PBM binding z-score [1]: 1.43
- PBM binding z-score [2]: -0.211
- PBM binding z-score [3]: -0.296
- PBM binding z-score [4]: -0.278
- PBM binding z-score [5]: -0.791
- PBM binding z-score [6]: 0.423
- PBM binding z-score [7]: 0.166
- PBM binding z-score [8]: -0.237
- PBM binding z-score [9]: -0.356
- PBM binding z-score [10]: -0.324

Sequence: TCTTGTAGATCAAGCAGGGTAAGAAAGCCTGAGT
- PBM binding z-score [1]: 0.561
- PBM binding z-score [2]: -0.0537
- PBM binding z-score [3]: -0.634
- PBM binding z-score [4]: 0.0919
- PBM binding z-score [5]: -0.511
- PBM binding z-score [6]: 0.15
- PBM binding z-score [7]: -0.37
- PBM binding z-score [8]: 1.08
- PBM binding z-score [9]: 2.34
- PBM binding z-score [10]: 1.6

Sequence: GTACCAAGGTCAATAGGTCGTTGATGAGTAGGCG
- PBM binding z-score [1]: 6.19
- PBM binding z-score [2]: 4.5
- PBM binding z-score [3]: 0.864
- PBM binding z-score [4]: 3.74
- PBM binding z-score [5]: 0.614
- PBM binding z-score [6]: 5.37
- PBM binding z-score [7]: 5.15
- PBM binding z-score [8]: 5.05
- PBM binding z-score [9]: 2.14
- PBM binding z-score [10]: 4.13

Sequence: TAAATGAGGTTATAAGATCAGGGAACGTTGCAAA
- PBM binding z-score [1]: 1.94
- PBM binding z-score [2]: 2.28
- PBM binding z-score [3]: 0.212
- PBM binding z-score [4]: 1.55
- PBM binding z-score [5]: 0.646
- PBM binding z-score [6]: 2.85
- PBM binding z-score [7]: 2.1
- PBM binding z-score [8]: 2.73
- PBM binding z-score [9]: 2.19
- PBM binding z-score [10]: 2.51

Sequence: ATCTCTAGGTAACAAGTTCGGTGAAAGAGAGGAC
- PBM binding z-score [1]: 0.656
- PBM binding z-score [2]: 0.804
- PBM binding z-score [3]: 0.56
- PBM binding z-score [4]: 0.383
- PBM binding z-score [5]: 0.814
- PBM binding z-score [6]: 0.973
- PBM binding z-score [7]: 1.13
- PBM binding z-score [8]: 1.67
- PBM binding z-score [9]: 0.766
- PBM binding z-score [10]: 1.35

Sequence: GATACAGGGTCAGCGAGAGGCCAGAGTATGGAAA
- PBM binding z-score [1]: 5.07
- PBM binding z-score [2]: 3.15
- PBM binding z-score [3]: -0.446
- PBM binding z-score [4]: 2.63
- PBM binding z-score [5]: -1.12
- PBM binding z-score [6]: 5.05
- PBM binding z-score [7]: 4.14
- PBM binding z-score [8]: 3.78
- PBM binding z-score [9]: 1.07
- PBM binding z-score [10]: 2.38

Sequence: ATCGAAAAGTCGTGAGGTGAGTATACAGAAAGGC
- PBM binding z-score [1]: 0.379
- PBM binding z-score [2]: 0.127
- PBM binding z-score [3]: -0.461
- PBM binding z-score [4]: -0.0752
- PBM binding z-score [5]: -0.13
- PBM binding z-score [6]: 0.351
- PBM binding z-score [7]: 0.623
- PBM binding z-score [8]: -0.104
- PBM binding z-score [9]: 0.404
- PBM binding z-score [10]: 0.0436

Sequence: TTACCAAGGTGAGCTGAGGTCGTTGGTCCAACTC
- PBM binding z-score [1]: 1.55
- PBM binding z-score [2]: 1.34
- PBM binding z-score [3]: -0.436
- PBM binding z-score [4]: 0.439
- PBM binding z-score [5]: -1.02
- PBM binding z-score [6]: 1.67
- PBM binding z-score [7]: -0.467
- PBM binding z-score [8]: 0.63
- PBM binding z-score [9]: -0.5
- PBM binding z-score [10]: 0.00719

Sequence: TCTCTTAGTTGATTAGGGCAACCGAAACAGCGGA
- PBM binding z-score [1]: 0.698
- PBM binding z-score [2]: 0.799
- PBM binding z-score [3]: 0.13
- PBM binding z-score [4]: 0.868
- PBM binding z-score [5]: 1.26
- PBM binding z-score [6]: 1.22
- PBM binding z-score [7]: 0.00699
- PBM binding z-score [8]: 2.24
- PBM binding z-score [9]: 3.88
- PBM binding z-score [10]: 3.1

Sequence: GTACCAAGGTGAATGGGTCGTTGATGAGTAGGCG
- PBM binding z-score [1]: 0.456
- PBM binding z-score [2]: 0.288
- PBM binding z-score [3]: -0.238
- PBM binding z-score [4]: 0.0453
- PBM binding z-score [5]: -0.983
- PBM binding z-score [6]: 1.71
- PBM binding z-score [7]: 1.26
- PBM binding z-score [8]: 1.19
- PBM binding z-score [9]: 0.195
- PBM binding z-score [10]: 0.732

Sequence: CGAACGAGGGTATGAGTTGATAGCAAATGCCGAT
- PBM binding z-score [1]: -0.386
- PBM binding z-score [2]: -0.2
- PBM binding z-score [3]: -0.268
- PBM binding z-score [4]: -0.396
- PBM binding z-score [5]: -0.567
- PBM binding z-score [6]: -0.124
- PBM binding z-score [7]: 0.652
- PBM binding z-score [8]: 0.353
- PBM binding z-score [9]: -0.0706
- PBM binding z-score [10]: 0.292

Sequence: GCTGCTAGGTCAGGTTGGTAAGCTAACGGGTACG
- PBM binding z-score [1]: 1.13
- PBM binding z-score [2]: 0.523
- PBM binding z-score [3]: -0.37
- PBM binding z-score [4]: 0.0783
- PBM binding z-score [5]: -0.406
- PBM binding z-score [6]: 1.51
- PBM binding z-score [7]: 0.427
- PBM binding z-score [8]: 0.848
- PBM binding z-score [9]: -0.218
- PBM binding z-score [10]: 0.338

Sequence: ATATGTAGGTTACATCCGGGTAATTCAGGCTATG
- PBM binding z-score [1]: 0.626
- PBM binding z-score [2]: 5.83
- PBM binding z-score [3]: 1.24
- PBM binding z-score [4]: 3
- PBM binding z-score [5]: 0.708
- PBM binding z-score [6]: 3.26
- PBM binding z-score [7]: 5.44
- PBM binding z-score [8]: 4.35
- PBM binding z-score [9]: 1.75
- PBM binding z-score [10]: 3.32

Sequence: ACTAGCAGGGCAAGGGTCACTCAAGATTAGTCCG
- PBM binding z-score [1]: 2.88
- PBM binding z-score [2]: 2.84
- PBM binding z-score [3]: 0.175
- PBM binding z-score [4]: 2.76
- PBM binding z-score [5]: -0.693
- PBM binding z-score [6]: 4.79
- PBM binding z-score [7]: 8.91
- PBM binding z-score [8]: 7.48
- PBM binding z-score [9]: 7.19
- PBM binding z-score [10]: 7.64

Sequence: GCTATTATTTGAAAGGGCAACCGAATGATTCTCG
- PBM binding z-score [1]: 0.306
- PBM binding z-score [2]: 0.97
- PBM binding z-score [3]: 1.37
- PBM binding z-score [4]: 0.925
- PBM binding z-score [5]: 0.441
- PBM binding z-score [6]: 1.08
- PBM binding z-score [7]: 0.626
- PBM binding z-score [8]: 1.41
- PBM binding z-score [9]: 0.637
- PBM binding z-score [10]: 0.844
